Reference: PubChem BioAssay (NCI)
The panel holds about 83,000 compounds, 20% with a hit somewhere; the sample as a whole holds those more often.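 Each cell line was grown in a 96-well plate and treated with one concentration of compound for 48 hours. Values below 10 were considered active.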 Calls of active or inactive are those of the source.

Columns and labels:
Test in all cases: NCI-60 one-dose screen, 48 h (100 = growth as untreated, 0 = no growth, -100 = all killed)
Settings in all cases: 10 µM unless noted
[1] = test system: HCT-15 colon
[2] = test system: HT29 colon
[3] = test system: SNB-75 CNS
[4] = test system: SNB-19 CNS
[5] = test system: U251 CNS
[6] = test system: PC-3 prostate
[7] = test system: SK-MEL-5 melanoma
[8] = test system: UACC-62 melanoma
[9] = test system: SK-MEL-28 melanoma
[10] = test system: SK-MEL-2 melanoma
[11] = test system: EKVX NSCLC
[12] = test system: SN12C renal
[13] = test system: UO-31 renal
[14] = test system: TK-10 renal
[15] = test system: ACHN renal
[16] = test system: CAKI-1 renal
[17] = test system: A498 renal
[18] = test system: CCRF-CEM leukemia
[19] = test system: MOLT-4 leukemia

Measured: growth

COc1ccccc1-n1cnc(N)c1C(=O)c1cc(OC)c(OC)c(OC)c1
inactive: [1] 35.5% | [2] 11.7% | [4] 55.1% | [5] 36.8% | [6] 50.2% | [7] 28.5% | [8] 29.1% | [9] 51.5% | [10] 57.1% | [11] 55.3% | [12] 62.3% | [13] 55.2% | [14] 80.8% | [15] 58.6% | [16] 39.8% | [17] 26.6% | [18] 24.2% | [19] 50.8%
active: [3] 8.36%

C=C(C)[C@@H]1CC[C@]2(C(=O)NNC(=O)c3cccnc3)CC[C@]3(C)[C@H](CC[C@@H]4[C@@]5(C)CCCNC(C)(C)[C@@H]5CC[C@]43C)[C@@H]12
inactive: [1] 62.4% | [2] 11.3% | [3] 80% | [4] 91.2% | [5] 64.6% | [6] 50.3% | [7] 74.4% | [8] 91% | [9] 90% | [10] 100% | [11] 94.3% | [12] 83.7% | [13] 64% | [14] 158% | [15] 98.1% | [16] 76% | [17] 88.1% | [18] 65.6% | [19] 40.1%

C[C@@H](Oc1ccc(C(=O)NS(=O)(=O)C(C)(C)C)cc1C(F)(F)F)c1ccc(Oc2ccccc2)cn1
active: [3] -9.43% | [17] -0.737%
inactive: [1] 23.8% | [2] 34.6% | [4] 20% | [5] 25.6% | [6] 47.5% | [7] 23.2% | [8] 18% | [9] 47.1% | [10] 38.2% | [11] 65% | [12] 61.2% | [13] 58.8% | [14] 79.1% | [15] 61.8% | [16] 38.8% | [18] 25.9% | [19] 57.3%

Oc1ccccc1/C=N\NC(=S)Nc1ccc(F)cc1
inactive: [1] 21.8% | [2] 39.1% | [3] 43.1% | [4] 36% | [5] 27.7% | [6] 40% | [9] 30.8% | [10] 18.5% | [11] 29.8% | [12] 36.6% | [14] 49.1% | [15] 13.8% | [17] 91.9% | [18] 14%
active: [7] 6.1% | [8] 2.27% | [13] 7.46% | [16] -4.58% | [19] 7.67%

CC(C)c1cc(C(=O)O)c(O)c(C(C)C)c1.CC(C)c1cc(C(=O)O)c(O)c(C(C)C)c1.[Mn]
inactive: [1] 108% | [2] 119% | [3] 106% | [4] 91.6% | [5] 98.3% | [6] 98.2% | [7] 94.3% | [8] 94.9% | [9] 113% | [10] 118% | [11] 102% | [12] 101% | [13] 85.5% | [14] 106% | [15] 103% | [16] 100% | [17] 126% | [18] 95.1% | [19] 99.2%

CN1CCN(c2nc(-c3csc(-c4cccs4)n3)cc3ccccc23)CC1
inactive: [3] 54.5% | [4] 66.1% | [5] 28.8% | [6] 39.8% | [7] 43.7% | [8] 33.6% | [9] 68.9% | [10] 39.7% | [11] 68.3% | [12] 71% | [13] 59.8% | [14] 79% | [15] 31.4% | [16] 39.6% | [17] 10.5% | [18] 30.7%
active: [1] 7.33% | [2] -27.3% | [19] 9.46%

CC(=O)c1c(C)[nH]c(-c2nc3ccc(N4CCN(C)CC4)cc3[nH]2)c1-c1ccc2c(c1)OCCO2
inactive: [2] 14.2% | [4] 51.3% | [5] 57.2% | [6] 45.8% | [7] 26.1% | [8] 20.9% | [9] 50.8% | [10] 76.4% | [11] 45.2% | [12] 58.5% | [15] 29.3% | [16] 13.3% | [17] 45.5% | [18] 50.3% | [19] 58.3%
active: [1] 8.46% | [3] 1.99% | [13] 9.19% | [14] 1.44%

O=C1C=Cc2ncccc2C1=O
active: [18] -37.5% | [19] 0.968%
inactive: [1] 80.3% | [2] 108% | [3] 119% | [4] 85.2% | [5] 42.2% | [6] 88.5% | [7] 92.9% | [8] 90.7% | [9] 121% | [10] 114% | [11] 64.7% | [12] 65.2% | [13] 68.3% | [14] 111% | [15] 76.1% | [16] 81.2% | [17] 125%

C(=C\c1c[nH]c2ccccc12)/c1ccc2ccccc2n1
inactive: [1] 53.9% | [2] 33.4% | [3] 81.1% | [4] 84.4% | [5] 59.7% | [6] 59.3% | [7] 96% | [8] 86.8% | [9] 107% | [10] 86.5% | [11] 70.8% | [12] 51.4% | [13] 23.6% | [14] 114% | [15] 89.9% | [16] 60.7% | [17] 120% | [18] 14.9% | [19] 12.4%

COC(=O)[C@]12CC[C@@H](C(C)=O)[C@@H]1[C@H]1CC[C@@H]3[C@@]4(C)C/C(=C/c5cccnc5)C(=O)C(C)(C)[C@@H]4CC[C@@]3(C)[C@]1(C)CC2
inactive: [1] 23.2% | [2] 16.5% | [3] 110% | [4] 67.7% | [5] 56.6% | [6] 24.4% | [7] 39.8% | [8] 34.5% | [9] 31.5% | [10] 68.1% | [11] 85.8% | [12] 57.7% | [13] 56.6% | [14] 133% | [15] 32.5% | [16] 51% | [17] 80.6%
active: [18] 7.57% | [19] 5.47%

CN(CSc1ccc(Cl)cc1)c1ccc(CSc2ccc(Cl)cc2)cc1
active: [18] 6.37% | [19] 8.87%
inactive: [1] 62.8% | [2] 96.8% | [3] 86% | [4] 84.7% | [5] 53.6% | [6] 38.4% | [7] 70.9% | [8] 84% | [9] 79.9% | [10] 78.1% | [11] 86.8% | [12] 36.9% | [13] 26.6% | [14] 87.1% | [15] 87.4% | [16] 44.7% | [17] 71.8%

CC1(C)C(=O)/C(=C\c2ccccn2)C[C@]2(C)[C@H]3CC[C@@H]4[C@@H](C(=O)/C=C/c5ccccn5)CC[C@@]4(C)[C@]3(C)CC[C@@H]12
active: [1] -31% | [2] -13.6% | [3] -3.97% | [4] 4.66% | [5] -80.5% | [6] 9.61% | [7] -82.5% | [8] -54.2% | [9] -32.1% | [10] -25.6% | [11] -16.4% | [12] -4.12% | [13] -99.6% | [14] -21.7% | [15] -89% | [16] -20.3% | [17] -80.6% | [18] 6.8% | [19] 7.28%

Fc1ccc2[nH]cc(-c3nc(-c4c[nH]c5ncccc45)cs3)c2c1
inactive: [1] 20.3% | [2] 21.7% | [4] 63.8% | [5] 43.6% | [6] 43.8% | [7] 52.8% | [8] 48.5% | [9] 89% | [10] 52.9% | [11] 37.2% | [12] 49.3% | [13] 41.8% | [14] 52.2% | [15] 11.3% | [16] 18.6% | [17] 33.5% | [18] 18.7%
active: [3] -17.2% | [19] 2.93%

C=C(C)[C@@H]1CC[C@]2(C(=O)OC)CC[C@]3(C)[C@H](CC[C@@H]4[C@@](C)(CC/C(N)=N/O)[C@H](C(=C)C)CC[C@]43C)[C@@H]12
inactive: [1] 102% | [2] 99.1% | [3] 95.4% | [4] 95.9% | [5] 97.7% | [6] 86.1% | [7] 94.2% | [8] 99.6% | [9] 101% | [10] 97.9% | [11] 97% | [12] 97.2% | [13] 93% | [14] 105% | [15] 101% | [16] 77.7% | [17] 95.1% | [18] 107% | [19] 92.4%

CC(C)=CCC[C@](C)(O)[C@H]1CC[C@]2(C)[C@@H]1CC[C@@H]1[C@@]3(C)C/C(=C/c4cccc([N+](=O)[O-])c4)C(=O)C(C)(C)[C@@H]3CC[C@]12C
active: [3] 0.754%
inactive: [1] 83.5% | [2] 55.4% | [4] 96% | [5] 85.7% | [6] 58.2% | [7] 101% | [8] 78.1% | [9] 104% | [10] 115% | [11] 92.6% | [12] 81.1% | [13] 69.3% | [14] 128% | [15] 98.9% | [16] 51.9% | [17] 92.6% | [18] 76.3% | [19] 67.5%

Cn1c(/C(C#N)=C/c2ccc3ccccc3c2)cc2ccccc21
active: [1] 5.67% | [7] -26.7% | [17] 2.85%
inactive: [2] 21.8% | [3] 15.3% | [4] 23.9% | [5] 34.1% | [6] 28.8% | [8] 18.7% | [9] 63.4% | [10] 71.7% | [11] 37.4% | [12] 33.5% | [13] 57.5% | [14] 106% | [15] 35.4% | [16] 28.5% | [18] 11.8% | [19] 19.9%
